Laboratory results taken from PubChem BioAssay (NCATS).
Results filed as inconclusive are left out. Active and inactive are the calls of the source. Calls come from the whole dose curve; as a rule, active = well fitted inhibition curve with a large enough effect; inconclusive = small, poorly fitted or top-dose-only effect; inactive = flat fitted curve, though single readings scatter. Peptide text beside a SMILES is read from it.

System: CRL-7250
Assay: qHTS assay to identify novel small-molecules to repurpose for Merkel cell carcinoma treatment (AID 1296009); note: nearly all actives have a fitted effect of over 60% in size
Settings: MCC and control cell lines, CellTiter-Glo viability, 72 h; series mostly up to 92 µM; activity change, negative = cytotoxicity: at the top concentration
Procedure, shortened: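 After compound transfer in DMSO, plates were kept 72 hr at 37 degree celsius. Luminescent ATP signal from CellTiter-Glo served as viability measure, normalized against DMSO and no-cell controls.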

Structure (SMILES)	outcome
COC(=O)C1=COC(OC2OC(CO)C(O)C(O)C2O)C2C(COC(=O)/C=C/c3ccc(O)c(O)c3)C(O)C(O)C12 (stereo not given)	inactive [at 17.4 µM]
CC(=O)N[C@@H](Cc1c[nH]c2ccccc12)C(=O)N[C@@H](CCC(=O)O)C(=O)N[C@@H](Cc1cnc[nH]1)C(=O)N[C@@H](CC(=O)O)C(=O)Nc1ccc2c(C(F)(F)F)cc(=O)oc2c1 (HELM PEPTIDE1{[ac].W.E.H.D.[O=c1cc(C(F)(F)F)c2ccc(N[*:1])cc2o1]}$$$$V2.0)	inactive
O=C(CN1C(=O)C2(CCCC2)NCC1c1cc(F)cc(F)c1)Nc1ccc2c(c1)CC1(C2)C(=O)Nc2ncccc21 (stereo not given)	inactive
NCCCC[C@H](NC(=O)[C@@H]1Cc2ccccc2CN1C(=O)CCC(=O)c1ccccc1)C(=O)NCC(c1ccccc1)c1ccccc1	inactive
CC[C@@H](Nc1c(Nc2cccc(C(=O)N(C)C)c2O)c(=O)c1=O)c1ccc(C)o1	inactive
COc1c2c(c(C)c3c1C(=O)OC3)OC1(C)CC(O)C34OC(OC)(CCC3(C)C1C2)OC4(C)CO (stereo not given)	inactive [at 17.4 µM]
O=C(/C=C/c1ccc(O)cc1)OC[C@H]1O[C@@H](O/C(=C\c2ccccc2)C(=O)O)[C@H](O)[C@@H](O)[C@@H]1O	inactive [at 17.4 µM]
Cc1ccc2c(c1)C=Cc1cc(C)ccc1C2c1cn(Cc2ccc(C(=O)Nc3nn[nH]n3)o2)c(=O)[nH]c1=S	inactive
CC1CCC2(C)CCC3(C)C(=CCC4C5(C)CCC(O)C(C)(C(=O)O)C5CCC43C)C2C1C (stereo not given)	inactive [at 17.4 µM]
CC1(C)O[C@@]2(C)CC[C@@H]1C[C@@H]2OC1OC(CO)C(O)C(O)C1O (stereo not given in full)	inactive
